Results reported in PubChem BioAssay (Tox21).
A number with no mark means an inactive call. Records with an inconclusive call do not appear. A call without a number means that no potency is given here. Calls of active or inactive are those of the source. Calls come from the whole dose curve.

What was measured:
[1] = biological target: Acetylcholinesterase (Homo sapiens) (UniProt P22303); experiment: Acetylcholinesterase (AChE) small molecule antagonists: colormetric cell-based qHTS assay (AID 1347395); note: nearly all actives have a fitted effect of over 30% in size; note: potency is the fitted concentration of half-maximal effect
In short: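 Endogenous AChE of human neuroblastoma SH-SY5Y cells was measured with an Ellman-type DTNB/acetylthiocholine mix. Compound pretreatment lasted 30 min at 37 C; substrate reaction ran 90 min at 37 C.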

[2] = biological target: Acetylcholinesterase (Homo sapiens) (UniProt P22303); experiment: Acetylcholinesterase (AChE) small molecule antagonists: enzyme-based qHTS assay (AID 1347397); settings: Potency: AChE enzyme activity inhibition; outcome: AChE enzyme activity inhibition; note: nearly all actives have a fitted effect of over 55% in size; note: potency is the fitted concentration of half-maximal effect
In short: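 Recombinant human AChE, dispensed at 50 mU/mL, was preincubated with Tox21 10K compounds or DMSO vehicle for 30 min at room temperature. DTNB plus acetylthiocholine was then added, and thiocholine was measured colorimetrically after a further 10 min.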

[3] = biological target: Acetylcholinesterase (Homo sapiens) (UniProt P22303); experiment: Acetylcholinesterase (AChE) small molecule antagonists: fluorescence cell-based qHTS assay (AID 1347398); settings: Potency: AChE activity; outcome: AChE activity; note: nearly all actives have a fitted effect of over 50% in size; note: potency is the fitted concentration of half-maximal effect
In short: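 Human SH-SY5Y cells were plated overnight at 37 C, exposed to compound for 30 min at 37 C, 5% CO2, then given acetylthiocholine plus Thiolite Green for 40 min at room temperature; thiocholine fluorescence (Ex/Em 490/520 nm) reports endogenous AChE activity.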

[4] = biological target: Acetylcholinesterase (Homo sapiens) (UniProt P22303); experiment: Acetylcholinesterase (AChE) small molecule antagonists: enzyme-based qHTS assay with human liver microsomes (AID 1347399); settings: Potency: qHTS inhibition; outcome: qHTS inhibition; note: nearly all actives have a fitted effect of over 60% in size
In short: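 Recombinant human AChE (50 mU/mL in the enzyme mix) and human liver microsomes (0.25 mg/mL final) were preincubated with compound and NADPH (0.25 mg/mL final) for 30 min at 37 C. Acetylthiocholine/DTNB was then added; thiocholine was read colorimetrically after 10 min at room temperature.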

Chain of Acetylcholinesterase (Homo sapiens) (P22303 whole entry, looked up): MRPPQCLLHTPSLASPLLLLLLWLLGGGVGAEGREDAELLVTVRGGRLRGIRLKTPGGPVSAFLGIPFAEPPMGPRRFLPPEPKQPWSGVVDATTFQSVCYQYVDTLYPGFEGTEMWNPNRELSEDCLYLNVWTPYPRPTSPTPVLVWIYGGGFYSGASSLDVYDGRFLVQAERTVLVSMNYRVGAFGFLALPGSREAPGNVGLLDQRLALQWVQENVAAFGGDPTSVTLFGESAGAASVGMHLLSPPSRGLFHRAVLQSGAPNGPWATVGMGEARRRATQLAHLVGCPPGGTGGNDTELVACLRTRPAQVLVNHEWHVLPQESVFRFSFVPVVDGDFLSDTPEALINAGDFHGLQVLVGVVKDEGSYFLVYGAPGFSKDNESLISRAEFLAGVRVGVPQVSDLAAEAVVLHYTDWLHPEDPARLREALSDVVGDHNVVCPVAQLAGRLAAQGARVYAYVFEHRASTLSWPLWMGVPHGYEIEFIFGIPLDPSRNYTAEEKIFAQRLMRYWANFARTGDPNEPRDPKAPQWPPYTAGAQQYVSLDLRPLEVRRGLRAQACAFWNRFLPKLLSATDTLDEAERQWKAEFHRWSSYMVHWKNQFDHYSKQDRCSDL

## COC(=O)c1cccc(Cl)c1
[1]
  Potency: inactive
[2]
  Potency: inactive
[3]
  Potency: inactive
[4]
  Potency: inactive

## O=C1C=CCCC1
[1]
  Potency: inactive
[2]
  Potency: inactive
[3]
  Potency: inactive
[4]
  Potency: inactive

## CO[C@H]1C=CO[C@@]2(C)Oc3c(C)c(O)c4c(O)c(cc(O)c4c3C2=O)NC(=O)/C(C)=C\C=C/[C@H](C)[C@H](O)[C@@H](C)[C@@H](O)[C@@H](C)[C@H](OC(C)=O)[C@@H]1C
[1]
  Potency: inactive
[2]
  Potency: inactive
[3]
  Potency: inactive
[4]
  Potency: inactive

## COc1ccc(C2C(=O)c3ccccc3C2=O)cc1
[1]
  Potency: inactive
[2]
  Potency: inactive
[3]
  Potency: inactive
[4]
  Potency: inactive

## Cc1cccc(C)c1NC(=O)C(C)N (stereo not drawn)
[1]
  Potency: inactive
[2]
  Potency: inactive
[3]
  Potency: inactive
[4]
  Potency: inactive

## O=C(O)COCC(=O)O
[1]
  Potency: inactive
[2]
  Potency: inactive
[3]
  Potency: inactive
[4]
  Potency: inactive

## CC(=O)N(c1onc(C)c1C)S(=O)(=O)c1ccc(N)cc1
[1]
  Potency: inactive
[2]
  Potency: inactive
[3]
  Potency: inactive
[4]
  Potency: inactive

## CCCCOc1ccc(C(=O)CCN2CCCCC2)cc1
[1]
  Potency: 12.3 µM (active)
[2]
  Potency: 27.5 µM (active)
[3]
  Potency: 12.3 µM (active)
[4]
  Potency: inactive

## C=CCOC(=O)COCCC(C)C
[1]
  Potency: inactive
[2]
  Potency: inactive
[3]
  Potency: inactive
[4]
  Potency: inactive

## CN(C)CCN(C)CCO
[1]
  Potency: inactive
[2]
  Potency: inactive
[3]
  Potency: inactive
[4]
  Potency: inactive

## C[C@@H](c1ncncc1F)C(O)(Cn1cncn1)c1ccc(F)cc1F (stereo partly drawn)
[1]
  Potency: inactive
[2]
  Potency: inactive
[3]
  Potency: inactive
[4]
  Potency: inactive

## CC(C)c1ccccc1
[1]
  Potency: inactive
[2]
  Potency: inactive
[3]
  Potency: inactive
[4]
  Potency: inactive

## Nc1cccc2c(=O)[nH][nH]c(=O)c12
[1]
  Potency: inactive
[2]
  Potency: inactive
[3]
  Potency: inactive
[4]
  Potency: inactive

## CC(C)C(=O)OCCc1ccccc1
[1]
  Potency: inactive
[2]
  Potency: inactive
[3]
  Potency: inactive
[4]
  Potency: inactive

## CC(C)(O)Cc1ccccc1
[1]
  Potency: inactive
[2]
  Potency: inactive
[3]
  Potency: inactive
[4]
  Potency: inactive

## CC/C=C\C/C=C\C/C=C\CCCCCCCC(=O)OC
[1]
  Potency: inactive
[2]
  Potency: inactive
[3]
  Potency: inactive
[4]
  Potency: inactive

## O=C(/C=C/c1ccc(O)c(O)c1)O[C@@H]1C[C@@](OC(=O)/C=C/c2ccc(O)c(O)c2)(C(=O)O)C[C@@H](O)[C@@H]1O
[1]
  Potency: inactive
[2]
  Potency: inactive
[3]
  Potency: inactive
[4]
  Potency: inactive

## CCCCCCCC/C=C\CCCCCCCC(=O)OCCO
[1]
  Potency: inactive
[2]
  Potency: inactive
[3]
  Potency: inactive
[4]
  Potency: inactive

## c1ccc2occc2c1
[1]
  Potency: inactive
[2]
  Potency: inactive
[3]
  Potency: inactive
[4]
  Potency: inactive

## C=C(C)[C@H]1CC=C(C)CC1
[1]
  Potency: inactive
[2]
  Potency: inactive
[3]
  Potency: inactive
[4]
  Potency: inactive

## Nc1ccn([C@@H]2O[C@H](CO)[C@@H](O)C2(F)F)c(=O)n1
[1]
  Potency: inactive
[2]
  Potency: inactive
[3]
  Potency: inactive
[4]
  Potency: inactive

## CC1OCCC1=O (stereo not drawn)
[1]
  Potency: inactive
[2]
  Potency: inactive
[3]
  Potency: inactive
[4]
  Potency: inactive

## COc1cc(-c2ccc(N=C=O)c(OC)c2)ccc1N=C=O
[1]
  Potency: inactive
[2]
  Potency: inactive
[3]
  Potency: inactive
[4]
  Potency: inactive

## CCSCC
[1]
  Potency: inactive
[2]
  Potency: inactive
[3]
  Potency: inactive
[4]
  Potency: inactive

## CC(=O)CC(c1ccc([N+](=O)[O-])cc1)c1c(O)c2ccccc2oc1=O (stereo not drawn)
[1]
  Potency: inactive
[2]
  Potency: inactive
[3]
  Potency: inactive
[4]
  Potency: inactive

## CC1(CO)CN(c2ccccc2)NC1=O (stereo not drawn)
[1]
  Potency: inactive
[2]
  Potency: inactive
[3]
  Potency: inactive
[4]
  Potency: inactive

## C=CC(C)=CCC=C(C)C
[1]
  Potency: inactive
[2]
  Potency: inactive
[3]
  Potency: inactive
[4]
  Potency: inactive

## CCCCCCCCCCCCCC=O
[1]
  activity, negative = inhibition: 1.02% [at 10.5 µM]
[2]
  activity change, negative = inhibition: 0.138% [at 10.5 µM]
[3]
  activity change, negative = inhibition: 1.81% [at 10.5 µM]
[4]
  activity change, negative = inhibition: -0.486% [at 10.5 µM]

## CCCCCCCCCCCCCC(=O)OCC(O)CO (stereo not drawn)
[1]
  Potency: inactive
[2]
  Potency: inactive
[3]
  Potency: inactive
[4]
  Potency: inactive

## CCC1(C)NC(=O)NC1=O (stereo not drawn)
[1]
  Potency: inactive
[2]
  Potency: inactive
[3]
  Potency: inactive
[4]
  Potency: inactive

## COc1cc(C)ccc1C(C)C
[1]
  Potency: inactive
[2]
  Potency: inactive
[3]
  Potency: inactive
[4]
  Potency: inactive

## CCCCCCCC/C=C\CCCCCCCCCCCC(=O)O
[1]
  Potency: inactive
[2]
  Potency: inactive
[3]
  Potency: inactive
[4]
  Potency: inactive

## CNCC(O)c1ccc(O)c(O)c1 (stereo not drawn)
[1]
  outcome: inactive
[2]
  outcome: inactive
[3]
  outcome: inactive
[4]
  outcome: inactive

## NC(=O)N1c2ccccc2CC(=O)c2ccccc21
[1]
  Potency: inactive
[2]
  Potency: inactive
[3]
  Potency: inactive
[4]
  Potency: inactive

## COCCOC(=O)C1=C(C)NC(C)=C(C(=O)OC/C=C/c2ccccc2)C1c1cccc([N+](=O)[O-])c1 (stereo not drawn)
[1]
  Potency: inactive
[2]
  Potency: inactive
[3]
  Potency: inactive
[4]
  Potency: inactive

## CCNC(=O)NCc1cccc(Cl)c1
[1]
  Potency: inactive
[2]
  Potency: inactive
[3]
  Potency: inactive
[4]
  Potency: inactive

## Nc1nc(N)nc(-c2cc(Cl)ccc2Cl)n1
[1]
  Potency: inactive
[2]
  Potency: inactive
[3]
  Potency: inactive
[4]
  Potency: inactive
